Results filed as inconclusive are left out. Activity calls are given as the source filed them. Calls follow the shape of the dose curve; as a rule, active = well fitted curve in the direction sought with a large enough effect in the repeat runs; inconclusive = weak or mixed curves; inactive = no such curve, though single readings can be large; an effect the other way counts as inactive or inconclusive.
Assays:
[1] = A CellTox Green Cytotoxicity Assay to monitor cytotoxicity in HEK293 cells - 40 hour (AID 1224871); also: nearly all actives have a fitted effect of over 45% in size
How it was run: (§1)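 Each value comes from one timepoint of a single continuous run in which HEK293 cells with CellTox Green were exposed to compound for up to 40 h at 37 C, dye fluorescence rising with cell death.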

[2] = qHTS RealTime-Glo MT Cell Viability Assay in HEK293 cells - 16 hour (AID 1224872); also: top concentration of the series differs between compounds; nearly all actives have a fitted effect of over 50% in size
How it was run: (§2)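 Homogeneous bioluminescent viability format in HEK293 cells (600 cells/well). Following 5 h at 37 C/5% CO2, 23 nL compound was pintooled; the signal was measured repeatedly during 40 h incubation.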

[3] = qHTS RealTime-Glo MT Cell Viability Assay in HepG2 cells - 8 hour (AID 1224873); also: nearly all actives have a fitted effect of over 55% in size
How it was run: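 HepG2 cells mixed with RealTime-Glo MT reagents (NanoLuc plus cell-permeant prosubstrate) were seeded at 600 cells/well, incubated 5 h at 37 C/5% CO2, then pinned with compounds in DMSO; nonlytic luminescence tracked viability during 40 h treatment.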

[4] = qHTS RealTime-Glo MT Cell Viability Assay in HEK293 cells - 40 hour (AID 1224874); settings: RealTime-Glo luminescence; max response: stronger effect = lower value; also: nearly all actives have a fitted effect of over 50% in size
How it was run: (§3)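 qHTS format; HEK293 cells with NanoLuc/prosubstrate reagent, 37 C/5% CO2 for 5 h pre-dosing; compounds 23 nL in DMSO; luminescence at each time point reflects viable cells.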

[5] = A CellTox Green Cytotoxicity Assay to monitor cytotoxicity in HEK293 cells - 24 hour (AID 1224875); also: series mostly up to about 77 µM; nearly all actives have a fitted effect of over 45% in size
How it was run: as §1

[6] = A CellTox Green Cytotoxicity Assay to monitor cytotoxicity in HepG2 cells - 16 hour (AID 1224876); also: nearly all actives have a fitted effect of over 45% in size
How it was run: (§4)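 Continuous culture of HepG2 cells with a membrane-impermeant DNA dye; rising fluorescence marks dead cells. Compound exposure lasted up to 40 h at 37 C, with reads every 8 h from 0 h.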

[7] = A CellTox Green Cytotoxicity Assay to monitor cytotoxicity in HepG2 cells - 24 hour (AID 1224878); also: nearly all actives have a fitted effect of over 45% in size
How it was run: as §4

[8] = A CellTox Green Cytotoxicity Assay to monitor cytotoxicity in HepG2 cells - 40 hour (AID 1224879); also: nearly all actives have a fitted effect of over 40% in size
How it was run: as §4

[9] = qHTS RealTime-Glo MT Cell Viability Assay in HEK293 cells - 0 hour (AID 1224880)
How it was run: as §3

[10] = A CellTox Green Cytotoxicity Assay to monitor cytotoxicity in HEK293 cells - 32 hour (AID 1224881); also: nearly all actives have a fitted effect of over 40% in size
How it was run: as §1

[11] = A CellTox Green Cytotoxicity Assay to monitor cytotoxicity in HepG2 cells - 0 hour (AID 1224882); also: nearly all actives have a fitted effect of over 35% in size
How it was run: as §4

[12] = A CellTox Green Cytotoxicity Assay to monitor cytotoxicity in HepG2 cells - 32 hour (AID 1224883); also: nearly all actives have a fitted effect of over 50% in size
How it was run: as §4

[13] = A CellTox Green Cytotoxicity Assay to monitor cytotoxicity in HEK293 cells - 8 hour (AID 1224884); also: nearly all actives have a fitted effect of over 35% in size
How it was run: as §1

[14] = qHTS RealTime-Glo MT Cell Viability Assay in HepG2 cells - 16 hour (AID 1224885); also: nearly all actives have a fitted effect of over 50% in size
How it was run: (§5)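 Cell number in HepG2 cultures estimated from NanoLuc luminescence generated by metabolic reduction of a prosubstrate by living cells. The homogeneous, nonlytic format allowed repeated reads at 0, 8, 16, 24, 32 and 40 h of compound exposure.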

[15] = qHTS RealTime-Glo MT Cell Viability Assay in HEK293 cells - 24 hour (AID 1224886)
How it was run: as §2

[16] = qHTS RealTime-Glo MT Cell Viability Assay in HEK293 cells - 8 hour (AID 1224887)
How it was run: as §3

[17] = A CellTox Green Cytotoxicity Assay to monitor cytotoxicity in HEK293 cells - 16 hour (AID 1224888); also: nearly all actives have a fitted effect of over 35% in size
How it was run: as §1

[18] = qHTS RealTime-Glo MT Cell Viability Assay in HepG2 cells - 0 hour (AID 1224889); also: nearly all actives have a fitted effect of over 50% in size
How it was run: as §5

[19] = A CellTox Green Cytotoxicity Assay to monitor cytotoxicity in HepG2 cells - 8 hour (AID 1224890); also: nearly all actives have a fitted effect of over 45% in size
How it was run: as §4

[20] = qHTS RealTime-Glo MT Cell Viability Assay in HepG2 cells - 32 hour (AID 1224877); also: nearly all actives have a fitted effect of over 55% in size
How it was run: as §5
% is scaled to controls: 0 for no effect and ±100 for the full control effect.

OC1OC[C@@H](O)[C@H](O)[C@H]1O (some centres not stated)
inactive: Potency [1] | Potency [2] | outcome [3] | max response [4] 0.611% | Potency [5] | Potency [6] | Potency [7] | Potency [8] | outcome [9] | Potency [10] | Potency [11] | Potency [12] | Potency [13] | outcome [14] | Potency [15] | Potency [16] | Potency [17] | Potency [18] | Potency [19]

CCCCOCC(C)OCC(C)O (configuration not stated)
inactive: Potency [1] | Potency [2] | outcome [3] | max response [4] 2.63% | Potency [5] | Potency [6] | Potency [20] | Potency [8] | outcome [9] | Potency [10] | Potency [11] | Potency [12] | Potency [13] | outcome [14] | Potency [15] | Potency [16] | Potency [18] | Potency [19]

C1C2OC2C2C1C1CC2C2OC12 (configuration not stated)
inactive: Potency [1] | Potency [2] | outcome [3] | max response [4] 2.43% | Potency [5] | Potency [6] | Potency [20] | Potency [8] | outcome [9] | Potency [10] | Potency [11] | outcome [14] | Potency [15] | Potency [16] | Potency [18] | Potency [19]

CCCC(=O)O[C@]1(C(=O)CCl)[C@@H](C)C[C@H]2[C@@H]3CCC4=CC(=O)C=C[C@]4(C)[C@@]3(F)C(=O)C[C@@]21C
inactive: Potency [1] | Potency [2] | outcome [3] | max response [4] -19.8% | Potency [5] | Potency [6] | Potency [20] | Potency [8] | outcome [9] | Potency [10] | Potency [11] | Potency [12] | Potency [13] | outcome [14] | Potency [15] | Potency [16] | Potency [18] | Potency [19]

O=C(O)c1ccc[n+]([O-])c1
inactive: Potency [1] | Potency [2] | outcome [3] | max response [4] 8.34% | Potency [5] | Potency [6] | Potency [20] | Potency [8] | outcome [9] | Potency [10] | Potency [11] | Potency [12] | Potency [13] | outcome [14] | Potency [16] | Potency [17] | Potency [18]

NS(=O)(=O)c1cc2c(cc1C(F)(F)F)NC(Cc1ccccc1)NS2(=O)=O (configuration not stated)
inactive: Potency [1] | Potency [2] | outcome [3] | max response [4] -7.67% | Potency [5] | Potency [6] | Potency [7] | Potency [8] | outcome [9] | Potency [10] | Potency [11] | Potency [12] | outcome [14] | Potency [15] | Potency [16] | Potency [17] | Potency [18] | Potency [19]

CCCCCCOC(=O)CC(CC(=O)OCCCCCC)(OC(=O)CCC)C(=O)OCCCCCC
inactive: Potency [1] | Potency [2] | outcome [3] | max response [4] 15.3% | Potency [5] | Potency [6] | Potency [20] | Potency [8] | outcome [9] | Potency [10] | Potency [11] | Potency [13] | outcome [14] | Potency [15] | Potency [16] | Potency [18] | Potency [19]

CCCCCC[C@@H](CCC)C(=O)O
inactive: Potency [1] | Potency [2] | outcome [3] | max response [4] 13.8% | Potency [5] | Potency [6] | Potency [20] | Potency [7] | Potency [8] | Potency [10] | Potency [11] | Potency [12] | Potency [13] | outcome [14] | Potency [15] | Potency [17] | Potency [18] | Potency [19]

CC1=CC(=O)CCC1
inactive: Potency [1] | Potency [2] | outcome [3] | max response [4] -3.69% | Potency [5] | Potency [6] | Potency [7] | Potency [8] | outcome [9] | Potency [10] | Potency [11] | Potency [12] | Potency [13] | outcome [14] | Potency [15] | Potency [16] | Potency [17] | Potency [18] | Potency [19]

CC1(C)OC(=O)Nc2ccc(Br)cc21
inactive: Potency [1] | Potency [2] | outcome [3] | max response [4] 0.0036% | Potency [5] | Potency [6] | Potency [7] | Potency [8] | outcome [9] | Potency [10] | Potency [11] | Potency [12] | Potency [13] | outcome [14] | Potency [15] | Potency [16] | Potency [17] | Potency [18] | Potency [19]

OC[C@H]1O[C@@H]2O[C@H]3[C@H](O)[C@@H](O)[C@@H](O[C@H]4[C@H](O)[C@@H](O)[C@@H](O[C@H]5[C@H](O)[C@@H](O)[C@@H](O[C@H]6[C@H](O)[C@@H](O)[C@@H](O[C@H]7[C@H](O)[C@@H](O)[C@@H](O[C@H]8[C@H](O)[C@@H](O)[C@@H](O[C@H]9[C@H](O)[C@@H](O)[C@@H](O[C@H]1[C@H](O)[C@H]2O)O[C@@H]9CO)O[C@@H]8CO)O[C@@H]7CO)O[C@@H]6CO)O[C@@H]5CO)O[C@@H]4CO)O[C@@H]3CO
inactive: Potency [1] | Potency [2] | outcome [3] | max response [4] 1.22% | Potency [5] | Potency [6] | Potency [20] | Potency [8] | outcome [9] | Potency [10] | Potency [11] | Potency [13] | outcome [14] | Potency [15] | Potency [16] | Potency [17] | Potency [18] | Potency [19]

— PubChem BioAssay (Tox21)
